Broadly, the Inhibition is the change of the read-out against control, counted positive when it falls. High values mean strong suppression, low ones little suppression.

Each structure is given as a SMILES string.

Format in all cases: functional
The subject of assay [1] is Plasmodium falciparum. The experiment in a line: GSK_TCMDC: Inhibition of Plasmodium falciparum 3D7 in whole red blood cells, using parasite LDH activity as an index of growth. Test compounds present at 2uM.
The test system of assay [2] is Plasmodium falciparum. Briefly: GSK_TCMDC: Inhibition of Plasmodium falciparum Dd2 in whole red blood cells, using parasite LDH activity as an index of growth. Test compounds present at 2uM.
The subject of a further assay is HepG2. Briefly: GSK_TCMDC: Percent inhibition of human HepG2 cell line. Test compounds present at 10uM.

With `CCCCC(=O)Nc1nc2ccc([N+](=O)[O-])cc2s1`, the Inhibition worked out at 91% in the assay on Plasmodium falciparum [1], 69% in the assay with Plasmodium falciparum [2] and 9% in the assay with HepG2.
Taken in the same sequence, the figures for `CO/C(=C\C=C\c1cc2cc(Cl)c(Cl)cc2[nH]1)C(=O)NCCCN1CCN(c2cccc(OCC(=O)Nc3ccccc3)c2)CC1` were 100%, 81% and 49%.
On to `CC(=O)Nc1ccc(CN2CCC(CNC(=O)c3cc(-c4cccc(C(F)(F)F)c4)cs3)C2)cc1.O=C(O)C(F)(F)F` (stereo unspecified), for which the results for the Inhibition with Plasmodium falciparum [1], in the assay with Plasmodium falciparum [2] and in the assay with HepG2 were 97%, 3% and 24%, respectively.
In the same order, the values of `CC1CCCCC1N(C)C1CCN(CCCNC(=O)C=Cc2ccc(Cl)cc2Cl)CC1` (stereo unspecified) are 100%, 59% and 53%.
Taken in the same sequence, the figures for `CCCCCCC1(C)N=C(N)N=C(N)C1c1ccc(Cl)c(Cl)c1.Cl` (stereo unspecified) were 94%, 43% and 18%.
For the molecule `COc1ccc(-c2cccc(CNCc3ccc(F)cc3)c2)cc1S(=O)(=O)NCCN1CCCC1.O=C(O)C(F)(F)F`, the Inhibition with Plasmodium falciparum [1] turned out to be 100%; with Plasmodium falciparum [2], 16%; in the assay on HepG2, 20%.
Consider `O=C(Nc1cccc(CN2CCCN(Cc3ccc(F)cc3)CC2)c1)c1ccc(Cl)c(Cl)c1.O=C(O)C(F)(F)F`, for which the Inhibition with Plasmodium falciparum [1] is listed as 95%; with Plasmodium falciparum [2] it was 17%; with HepG2, 27%.
In the same order, the values of `Cc1nc2nc(N)nc(N)c2c(C)c1Cc1ccc(C#N)cc1.Cl` are 96%, 4% and 69%.
With `COc1ccc2nccc([C@@H](O)CN3CCC(NCc4nc5cc(F)cc(F)c5[nH]4)CC3)c2c1.O=C(O)C(=O)O`, the Inhibition in the assay on Plasmodium falciparum [1] came out at 99%; with Plasmodium falciparum [2], 64%; in the assay on HepG2, 19%.
As to `CCC(C)NC(=O)Nc1ccc(-c2cccc(-c3nc4cc(C(F)(F)F)ccc4[nH]3)c2)cc1` (stereo unspecified), the Inhibition in the assay with Plasmodium falciparum [1] was 97%; in the assay with Plasmodium falciparum [2], 0%; in the assay with HepG2, 45%.
In the same order, the values of `CC(C)NCC(O)Cn1c2ccc(Br)cc2c2cc(Br)ccc21` (stereo unspecified) are 99%, 100% and 100%.
In the same order, the values of `Fc1ccc2[nH]c(-c3cccc(-c4ccc(CNCC5CCCO5)cc4)c3)nc2c1.O=C(O)C(F)(F)F` (stereo unspecified) are 100%, 98% and 36%.
For `CCC(=O)Oc1ccc(NC(=O)c2cccc(OC)c2)cc1`, the Inhibition with Plasmodium falciparum [1] was 98%; in the assay on Plasmodium falciparum [2] it was 3%; in the assay on HepG2, 17%.
Taken in the same sequence, the figures for `CN(C)c1ccc(-c2ccc(C(=O)NC3CCN(Cc4ccc(F)cc4)CC3)s2)cc1.O=C(O)C(F)(F)F` were 87%, 19% and 34%.
Taken in the same sequence, the figures for `O=C(N[C@@H](Cc1ccccc1)[C@H](O)CNCCC(F)(F)F)c1cccc(OCC2CC2)c1` were 98%, 95% and 0%.
In the case of `CCN(CC)CCCC(C)Nc1ccnc2ccc(-c3ccccc3)cc12` (stereo unspecified), the Inhibition with Plasmodium falciparum [1] is listed as 98%; in the assay on Plasmodium falciparum [2], 21%; in the assay on HepG2, 0%.
In the same order, the values of `COc1ccc(NC(=O)c2ccc(-c3cc(NC(=O)c4ccnc(N5CCCC5)c4)ccc3C)s2)cc1N1CCN(C)CC1.O=C(O)C(F)(F)F` are 100%, 100% and 15%.
Taken in the same sequence, the figures for `O=C(O)C(F)(F)F.Oc1ccc(CCNc2nc(NCc3ccccc3-c3ccc(F)cc3)nc(N3CCNCC3)n2)cc1` were 92%, 24% and 15%.
For the molecule `CCOc1cc(C(=O)Nc2cccnc2)ccc1-c1nc2cc(Cl)c(Cl)cc2[nH]1`, the Inhibition with Plasmodium falciparum [1] came out at 100%; in the assay with Plasmodium falciparum [2], 70%; in the assay with HepG2 it was 9%.
Taken in the same sequence, the figures for `O=C(/C=C/c1ccc(I)cc1)NCCCCCN1CCC(c2c[nH]c3ccc(O)cc23)CC1` were 97%, 1% and 14%.
Take `COc1ccc(Cn2c(SCc3ccc(C)cc3)nc3cc(OC)c(OC)cc3c2=N)cc1Cl`: the Inhibition in the assay on Plasmodium falciparum [1] is recorded as 92%; in the assay with Plasmodium falciparum [2], 7%; in the assay with HepG2, 50%.
In the case of `CN(C)CCOc1ccc2c(=O)cc(CCc3cccc(F)c3F)n(CC(=O)N(C)Cc3ccc(-c4ccc(C(F)(F)F)cc4)cc3)c2c1.O=C(O)C(O)C(O)C(=O)O`, the Inhibition was found to be 90% with Plasmodium falciparum [1], 60% in the assay with Plasmodium falciparum [2] and 33% in the assay on HepG2.
As to `NC1=NC(c2ccccc2)(c2ccccc2)C(=O)N1Cc1ccc(-c2cccnc2)cc1.O=CO`, the values for the Inhibition in the assay with Plasmodium falciparum [1], with Plasmodium falciparum [2] and in the assay on HepG2 were 99%, 94% and 15%, respectively.
In the same order, the values of `Br.Nc1ccc(-c2csc(Nc3ccncc3)n2)cc1` are 95%, 50% and 12%.
Taken in the same sequence, the figures for `CN1CCN(CC2(Nc3nccc(NCc4ccc(Cl)cc4Cl)n3)CCCCC2)CC1` were 98%, 58% and 98%.
Take `CCC1CN2CCc3c([nH]c4ccccc34)C2CC1CC1=NCCc2c1[nH]c1ccccc21.Cl` (stereo unspecified): the Inhibition amounted to 100% in the assay with Plasmodium falciparum [1], 47% with Plasmodium falciparum [2] and 20% in the assay on HepG2.
Take `Cl.NC1(C(=O)O)Cc2ccc(Cl)cc2C1` (stereo unspecified): the Inhibition with Plasmodium falciparum [1] amounted to 93%; with Plasmodium falciparum [2] it was 1%; with HepG2 it was 0%.
Taken in the same sequence, the figures for `Cl.N#Cc1ccc(-c2ccc(C(=O)Nc3ccc4c(c3)CCN(C3CCC3)CC4)nc2)cc1` were 99%, 63% and 21%.
In the case of `Cl.NC[C@H](CC1CCCCC1)NC(=O)c1ccc(-c2ccnc3[nH]ccc23)s1`, the Inhibition came to 98% in the assay with Plasmodium falciparum [1], 4% in the assay with Plasmodium falciparum [2] and 39% with HepG2.
On to `CC(C)(C)c1ccc(NC(=O)c2cccc(CN3CCCN(Cc4cccc(Cl)c4)CC3)c2)cc1.O=C(O)C(F)(F)F`, for which the Inhibition worked out at 85% in the assay with Plasmodium falciparum [1], 30% in the assay on Plasmodium falciparum [2] and 61% in the assay on HepG2.
Regarding `CCN(CC)CCN(Cc1ccc(-c2ccc(C(F)(F)F)cc2)cc1)C(=O)Cn1cc(Cc2cnn(C)c2)c(=O)nc1/C=C/c1ccc(F)cc1.O=C(O)C(O)C(O)C(=O)O`, the Inhibition is 96% in the assay with Plasmodium falciparum [1], 91% with Plasmodium falciparum [2] and 6% in the assay on HepG2.
In the case of `CC=Cc1cc(Cc2c[nH]c(=N)[nH]c2=N)cc(CCC)c1OC`, the figures for the Inhibition with Plasmodium falciparum [1], in the assay on Plasmodium falciparum [2] and in the assay with HepG2 were 97%, 1% and 16%, respectively.
Taken in the same sequence, the figures for `Cc1cccc2c3c([nH]c12)C1(CCN(CCc2ccccc2)CC1)NC(C(=O)NCc1ccccc1)C3` (stereo unspecified) were 86%, 52% and 10%.
In the same order, the values of `CCN(CCCN1CCCCC1)c1cc(C)nc(Nc2ccc(C)c(F)c2)n1.O=C(O)C(F)(F)F` are 100%, 92% and 20%.
In the same order, the values of `Nc1c(Cl)cc(C(O)CNCCCCCCCCCc2ccccn2)cc1Cl` (stereo unspecified) are 98%, 83% and 9%.
As to `Cc1ccc2[nH]c([N-]C#N)nc2c1.[Na+]`, the Inhibition in the assay on Plasmodium falciparum [1] came out at 96%; in the assay with Plasmodium falciparum [2], 0%; in the assay with HepG2, 7%.
For `O=C(/C=C/c1ccc(Cl)c(Cl)c1)NCCCCCN1CCCC(C(=O)Nc2ccc(F)c(Cl)c2)C1` (stereo unspecified), the Inhibition in the assay with Plasmodium falciparum [1] worked out at 99%; with Plasmodium falciparum [2], 2%; in the assay on HepG2, 28%.
In the same order, the values of `CCCN1CCN(CCCCNc2c3ccccc3nc3ccccc23)CC1.Cl` are 100%, 0% and 34%.
In the same order, the values of `COC(=O)c1cccc(CNCc2ccc(-c3ccc(-c4nc5cccc(C)c5[nH]4)s3)cc2)c1.O=C(O)C(F)(F)F` are 100%, 64% and 3%.
For the molecule `CS(=O)(=O)c1ccc2c(c1)CCN(CCC1CCC(NC(=O)C(=Cc3ccc(Cl)cc3Cl)c3ccc(-c4ccccc4)cc3)CC1)CC2` (stereo unspecified), the Inhibition with Plasmodium falciparum [1] is given as 81%; in the assay with Plasmodium falciparum [2] it was 16%; in the assay on HepG2, 33%.
With `CC(C)N(Cc1cnc(N)c(C#N)n1)c1ccc(Cl)c(Cl)c1`, the Inhibition in the assay on Plasmodium falciparum [1] is 97%; in the assay on Plasmodium falciparum [2], 63%; in the assay with HepG2, 0%.
As for `O=c1ccccn1CCCC1CCCCN1` (stereo unspecified), the Inhibition in the assay with Plasmodium falciparum [1] was found to be 96%; in the assay with Plasmodium falciparum [2] it was 0%; in the assay on HepG2 it was 0%.
Take `CNCCNCc1ccc(-c2ccc(-c3nc4ccccc4[nH]3)s2)cc1.O=C(O)C(F)(F)F`: the figures for the Inhibition in the assay on Plasmodium falciparum [1], with Plasmodium falciparum [2] and with HepG2 were 99%, 15% and 11%, respectively.
Take `COc1ccc2nccc(N(C)CC3(O)CCN(CC(O)c4ccc5c(c4)NC(=O)CS5)CC3)c2n1.Cl` (stereo unspecified): the Inhibition with Plasmodium falciparum [1] is listed as 100%; in the assay on Plasmodium falciparum [2] it was 0%; in the assay with HepG2, 1%.
Taken in the same sequence, the figures for `COc1ccc(-c2cnc(N)c(-c3ccc(O)c(OC)c3)c2)cn1` were 97%, 98% and 23%.
Taken in the same sequence, the figures for `CC(O)c1cccc(-c2ccc(Nc3ccnc4cc(-c5nccs5)ccc34)cc2)c1.Cl` (stereo unspecified) were 91%, 69% and 31%.
`O=C(NCCCCN1CCC(c2ccc3c(c2OCC(O)c2ccc(Cl)cc2)CCCC3)CC1)c1ccc(-c2ccc(C(F)(F)F)cc2)cc1` (stereo unspecified): the Inhibition worked out at 89% in the assay with Plasmodium falciparum [1], 67% with Plasmodium falciparum [2] and 100% in the assay on HepG2.
Turning to `COc1cccc(C(=O)Nc2ccc(S(=O)(=O)c3cc4c(cc3OC)CCN(C)CC4)cc2)c1`, the Inhibition in the assay with Plasmodium falciparum [1] stood at 86%; in the assay with Plasmodium falciparum [2], 3%; with HepG2, 0%.
Taken in the same sequence, the figures for `COc1ccc2ncn(-c3ccc(C(N)=O)c(OCc4ccccc4C(F)(F)F)c3)c2c1` were 98%, 100% and 18%.
Take `CC(=O)Nc1cccc(C(=O)Nc2nc3ccc(-c4cc(=O)[nH]c(Nc5ccccc5Cl)n4)cc3[nH]2)c1`: the Inhibition came to 99% with Plasmodium falciparum [1], 62% in the assay with Plasmodium falciparum [2] and 0% in the assay on HepG2.
Turning to `CNC(=O)C(C)N(c1ccc(Cl)cc1)c1nc(C(C)(C)C)cs1` (stereo unspecified), the Inhibition is 99% in the assay on Plasmodium falciparum [1], 98% in the assay on Plasmodium falciparum [2] and 0% with HepG2.
Taken in the same sequence, the figures for `NC(=O)c1ccc(NC(=O)CN(Cc2ccc(Cl)cc2)S(=O)(=O)c2ccccc2)cc1` were 90%, 75% and 2%.
Consider `CN(C)S(=O)(=O)c1ccc(C(=O)N(c2nc(-c3ccccc3)cs2)C2CCCCC2)cc1`, for which the Inhibition was 98% with Plasmodium falciparum [1], 46% in the assay with Plasmodium falciparum [2] and 7% in the assay with HepG2.
Taken in the same sequence, the figures for `CC1CCC2(CC1)NC(N)=NC(=N)N2OCCCCCCCCO` (stereo unspecified) were 96%, 87% and 2%.
Regarding `CCCCN1CCN(CCCNc2c3ccccc3nc3ccccc23)CC1.Cl`, the Inhibition in the assay with Plasmodium falciparum [1] came to 100%; in the assay with Plasmodium falciparum [2], 70%; in the assay on HepG2, 26%.
Taken in the same sequence, the figures for `O=C(/C=C/c1ccc(Br)cc1)NCCCCCN1CCC(c2c[nH]c3ccccc23)CC1` were 99%, 19% and 73%.
As for `Clc1ccc(-c2cnc3ccc(NCc4ccncc4)nn23)cc1`, the Inhibition in the assay with Plasmodium falciparum [1] is on record as 98%; with Plasmodium falciparum [2] it was 98%; in the assay with HepG2 it was 25%.
Consider `COc1cc(C(=O)N2CCN(C(C)C)CC2)ccc1CN(C)CCCN1CCN(c2cccc(Cl)c2Cl)CC1.Cl`, for which the Inhibition in the assay with Plasmodium falciparum [1] came to 100%; in the assay with Plasmodium falciparum [2] it was 87%; in the assay with HepG2, 56%.
Taken in the same sequence, the figures for `CCCCCCN1CCCN(Cc2ccc(C(=O)Nc3ccc(Cl)cc3)cc2)CC1.O=C(O)C(F)(F)F` were 89%, 54% and 50%.
Consider `Fc1ccc2[nH]c(-c3ccc(-c4ccc(CN5CCCCC5)cc4)s3)nc2c1.O=C(O)C(F)(F)F`, for which the Inhibition was 92% with Plasmodium falciparum [1], 100% in the assay with Plasmodium falciparum [2] and 42% in the assay on HepG2.
In the same order, the values of `CCCCCCCc1[nH]c2ccccc2c(=O)c1C` are 97%, 96% and 48%.
In the same order, the values of `Cc1nc(-c2ccc3c(c2)CCN(CCC2CCC(NC(=O)c4cc5cccc(Cl)c5[nH]4)CC2)CC3)no1.Cl` (stereo unspecified) are 100%, 46% and 36%.
